HT1080NT lethal: qHTS for induction of synthetic lethality in tumor cells producing 2HG: qHTS for the HT-1080-NT fibrosarcoma cell line; HT-1080-NT fibrosarcoma viability, CellTiter-Glo ATP luminescence, 48 h; 360,000 compounds, 1.6% hits; Potency, µM (titrated, usually from 46.1 µM), without a hit: at the highest dose activity, negative = less viability, usual class: cytotoxic; AID 686970, 2013;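 note: NT is the 2HG producing partner of a matched IDH1 knockdown line; potency is the fitted concentration of half-maximal effect; 0% = DMSO-treated cells and -100% = media-only wells without cells; nearly all actives have a fitted effect of over 55% in size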
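Fibrosarcoma NT cells, 750 per well in 5% FBS RPMI, were exposed to compound for 48 hours. Viability: CellTiter-Glo luminescence.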
TDP1 cell CPT: qHTS for Inhibitors of human tyrosyl-DNA phosphodiesterase 1 (TDP1): qHTS in cells in presence of CPT; Potency, µM (titrated, usually from 46.2 µM), for inactives: at the highest dose activity change, negative = growth inhibition, actives largely listed as inhibitors; chicken DT40 Tdp1-/-;hTDP1 cells + 20 nM CPT, ATP luminescence, 48 h; 420,000 compounds, 12% hits; AID 686979, 2013; note: potency is the fitted concentration of half-maximal effect; nearly all actives have a fitted effect of over 55% in size
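Chicken DT40 Tdp1-/- cells complemented with human TDP1, 400 cells/well, exposed to compounds plus 20 nM camptothecin for at least 48 h at 37 C; viability read as ATP content by CellTiter-Glo luminescence.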
DT40 TDP1 no CPT: qHTS for Inhibitors of human tyrosyl-DNA phosphodiesterase 1 (TDP1): qHTS in cells in absence of CPT; DT40 Tdp1-/- hTDP1 cells, no CPT, ATP luminescence, 48 h; Potency, µM (top dose mostly 46.2 µM), without a hit: top-dose activity change, negative = growth inhibition, actives largely listed as inhibitors; 420,000 compounds, 15% hits; AID 686978, 2013; note: potency is the fitted concentration of half-maximal effect; nearly all actives have a fitted effect of over 55% in size
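Stably hTDP1-transfected Tdp1-null chicken DT40 cells were treated with library compounds minus camptothecin and grown for at least 48 hr at 37 °C, after which cellular ATP was quantified by luminescence.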
uPA surface inh: qHTS for Inhibitors of Cell Surface uPA Generation | Potency, µM (top dose mostly 38.3 µM), for the others: at the highest dose activity change, negative = inhibition, usual class: inhibitors | cell surface uPA generation assay, qHTS | 330,000 compounds, 0.31% hits; active = well fitted inhibition curve with a large enough effect; inconclusive = small, poorly fitted or top-dose-only effect; inactive = no such curve, though single readings can be large or run the other way; tested in mouse RAW 264.7 cells; note: potency is the fitted concentration of half-maximal effect; nearly all actives have a fitted effect of over 55% in size
IL1B secr inh: qHTS for Inhibitors of Inflammasome Signaling: IL-1-beta AlphaLISA Primary Screen. AID 743279, 2014. 360,000 compounds, 4.7% hits. THP-1 LPS/ATP IL-1B secretion, AlphaLISA, 16 h; active compounds read low. activity change, % at 57.5 µM; in the data active = activity change below about -50%; inconclusive = mostly about -30% to -49%
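THP-1 cells pretreated 1 hr with compounds (up to 57.5 uM final), then stimulated with LPS (250 ng/mL final) plus ATP (1.25 mM final); secreted IL-1B measured by AlphaLISA after 16 hr, decreased signal indicating inhibition.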
HT1080 IDH1KD tx: qHTS for induction of synthetic lethality in tumor cells producing 2HG: qHTS for the HT-1080-IDH1KD cell line; 360,000 compounds, 2% hits; HT-1080 IDH1 knockdown viability, ATP luminescence, 48 h; Potency, µM (titrated, usually from 46.1 µM), for inactives: top-dose activity, negative = toxicity, usual class: cytotoxic; AID 686971, 2013;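 note: potency is the fitted concentration of half-maximal effect; 0% = DMSO wells and -100% = cell-free medium wells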
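CellTiter-Glo luminescence after 48 h compound exposure at 37 degrees C of IDH1-knockdown HT-1080 cells in 5% FBS RPMI. %Activity scaled between DMSO wells and cell-free media wells, with curves fitted and assigned curve classes.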
An asterisk follows results filed as active; ? = inconclusive; . = no result shown; [ ] = another dose, or the depositor's remark. In the library only some 19% were active in any assay of this set; here they are far more common. Unless noted, calls come from the whole dose curve; as a rule, active = well fitted curve in the direction sought with a large enough effect; inconclusive = small, poorly fitted or top-dose-only effect, or another doubt; inactive = no such curve, though single readings can be large; an effect the other way counts as inactive or inconclusive. Unless noted, % is set by controls: 0 for no effect and ±100 for the full control effect.

SMILES | HT1080NT lethal | TDP1 cell CPT | DT40 TDP1 no CPT | uPA surface inh | IL1B secr inh | HT1080 IDH1KD tx
C[C@]12CC[C@H](OC(=O)CCC(=O)O)CC1=CCC1C2CC[C@@]2(C)C1CC[C@@H]2OC(=O)CCC(=O)O (stereo not given in full) | 24.4% | -7.9% | 2.3% | 2.8% | 15.5 | 12.7%
OCCNc1c2c(nc3ccccc13)CCCC2 | 3.0% | -8.2% | -32.1% | 1.9% | -28.3 | 12.5%
C[C@@H]1CN([C@@H](C)CO)C(=O)c2cc(NC(=O)CCC(F)(F)F)ccc2O[C@H]1CN(C)Cc1ccc(Cl)c(Cl)c1 | ? | 20.6µM* | ? | ? | ? | 23.1µM*
O=C1C2CCCC1C(N1CCCC1)CC2 (stereo not given) | 2.6% | 44.6% | -6.1% | 5.4% | -1.8 | -18.7%
CCOC(=O)C12C(=O)OCC1C2c1ccccc1 (stereo not given) | 21.6% | 6.9% | -13.7% | . | 34.3 | 15.9%
Cc1ccc(C)c(N2CCN(c3nc4ccc(Cl)cc4n4cnnc34)CC2)c1 | . | 18.4µM* | 16.4µM* | . | . | .
CCOc1ccc(S(=O)(=O)N(C)c2ccc(OCC(=O)N3c4ccc(C)cc4C4CN(C)CCC43)cc2)cc1 (stereo not given) | . | ? | ? | -4.7% | -50.4* | ?
CC(=NCc1ccco1)c1c(C)[nH]n(-c2nc3ccccc3s2)c1=O | ? | -29.9% | ? | ? | -11.9 | ?
CN1CCC2(O)OCCCC2C1 (stereo not given) | 21.0% | 11.0% | -11.0% | 3.9% | 9.1 | 13.6%
CC(C)=CCC/C(C)=C/CNC(=O)C[C@H]1C[C@H](C(=O)N(C(C)C)C(C)C)[C@@]2(C)c3[nH]c4ccc(Cl)cc4c3CCN2C1=O | 5.2% | ? | ? | 4.0% | 38.3 | 11.1%
CN(C(=O)Oc1cccc2cccnc12)c1ccccc1 | 8.2% | 0.3% | -7.0% | -2.0% | 1.2 | 4.5%
O=C(NC1CCCCC1)N1Cc2cc(-c3cccc(F)c3)ccc2-n2nncc2C1 | -2.2% | -25.9% | ? | . | ? | -5.0%
Cc1cccc(CN2CCN(C(=O)Cc3ccccc3)CC2)c1 | 16.2% | 1.3% | -23.9% | -2.0% | -15.0 | 5.4%
NC(N)=N/N=C/c1ccc(N2CCOCC2)cc1 | ? | 4.61µM* | 4.61µM* | 7.94µM* | 49.8 | -19.5%
O=C(CCCc1nc(-c2ccc(Cl)cc2)no1)NCC1CCCO1 (stereo not given) | -12.6% | ? | 18.4µM* | -15.4% | 26.3 | -5.7%
O=S(=O)(c1ccc(Cl)cc1)N1CN2CCN(C2)C1 | 22.7% | 23.1µM* | ? | -1.7% | -17.8 | 12.9%
CC(C)(O)C(=O)Nc1ccc([N+](=O)[O-])c(C(F)(F)F)c1 | 12.5% | ? | 14.6µM* | -10.3% | 23.4 | -6.3%
C[C@H]1CCC[C@@H](O)CCC/C=C/c2cc(O)cc(O)c2C(=O)O1 | ? | ? | 20.6µM* | ? | ? | 8.91µM*
CCCNC1=C(C)C(=O)C2=C(C1=O)C(COC(N)=O)[C@]1(OC)C3NC3CN21 (stereo not given in full) | -7.5% | ? | 0.259µM* | -11.5% | -17.8 | -4.2%
CN1CCC(O)(c2cccs2)C(C(=O)c2cccs2)C1 (stereo not given) | 23.1µM* | 1.3µM* | 3.66µM* | -1.6% | -93.8* | ?
COC(=O)C1=C(c2ccc(Cl)c(C(F)(F)F)c2)C[C@@H]2CC[C@H]1N2C | 0.0% | ? | -13.4% | -7.5% | -16.9 | 0.0%
O=c1c2ccccc2nc(-c2ccccc2)n1-c1ccncc1 | -1.0% | ? | -5.7% | 4.2% | -11.0 | 1.8%
COc1ccc(OC)c(N2Cc3ccccc3C2=N)c1 | 0.9% | ? | ? | 1.1% | -16.8 | -1.7%
Cc1ccc(NC(=O)c2cc(S(=O)(=O)N3CCOCC3)c(Cl)cc2Cl)cc1 | . | ? | 18.4µM* | . | . | .
Cc1cc(C(=O)NP(=O)(N2CCOCC2)N2CCOCC2)c(C)n1C1CC1 | -1.7% | 0.7% | -3.0% | 31.6% | 13.4 | 3.4%
SMILES | HT1080NT lethal | TDP1 cell CPT | DT40 TDP1 no CPT | uPA surface inh | IL1B secr inh | HT1080 IDH1KD tx
O=P(c1ccccc1)(c1ccccc1)N(c1ccccc1)c1ccccc1 | -13.4% | 2.91µM* | 4.61µM* | 0.5% | 11.8 | ?
COc1ccc2c(c1)C1(C(=O)O)CC=CCC1(C(=O)O)C2 (stereo not given) | 17.9% | -0.9% | 1.1% | 9.9% | 16.0 | 14.5%
Cc1nnc(NC(=O)c2cccn(Cc3ccc(Cl)cc3)c2=O)s1 | . | 2.0% | -16.5% | . | . | .
CCCCn1c(=O)c(C(=O)NCc2ccccc2Cl)c(O)c2ccccc21 | 4.7% | ? | ? | 8.8% | 32.5 | 1.8%
CCCCN1C(=O)NC(=O)C2(Cc3c(nc4c(C)cccn4c3=O)N3CCc4ccccc4C32)C1=O (stereo not given) | 0.4% | 20.6µM* | 16.4µM* | -9.6% | 26.2 | -4.8%
O[C@@H]1[C@H](O)[C@H]2[C@@H](O)CCN2C[C@@H]1O | . | 11.1% | -1.6% | . | . | .
CNCc1ccccc1 | . | 1.9% | ? | . | . | .
CC(=O)N1N=C2C3CCN(CC3)C2C1c1ccc(Br)cc1 (stereo not given) | 1.0% | 2.8% | -4.1% | 4.3% | 0.0 | 2.0%
C[C@]12CCC3[C@@H](CC[C@@H]4C[C@H](O)CC[C@]34C)[C@@H]1CCC2=O (stereo not given in full) | 13.2% | ? | ? | 8.4% | 16.2 | -2.2%
